Reference: PubChem BioAssay (NCI)
The panel holds about 83,000 compounds, 20% with a hit somewhere; the sample as a whole holds those more often.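 Growth was measured after 48 h exposure to one concentration of compound in 96-well plates. Values under 10 count as active.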 Calls of active or inactive are those of the source.

What was measured:
Assay in all cases: NCI-60 one-dose screen, 48 h (100 = growth as untreated, 0 = no growth, -100 = all killed)
Conditions in all cases: 10 µM
HCT-15 colon = test system: HCT-15 colon
HT29 colon = test system: HT29 colon
SNB-75 CNS = test system: SNB-75 CNS
SNB-19 CNS = test system: SNB-19 CNS
U251 CNS = test system: U251 CNS
PC-3 prostate = test system: PC-3 prostate
SK-MEL-5 melanoma = test system: SK-MEL-5 melanoma
UACC-62 melanoma = test system: UACC-62 melanoma
LOX IMVI melanoma = test system: LOX IMVI melanoma
SK-MEL-28 melanoma = test system: SK-MEL-28 melanoma

Measured: growth

CCCCC(CC)CN=C(N)NC(N)=NCCCCCCN=C(N)NC(N)=NCC(CC)CCCC (stereo not given)
active: HCT-15 colon 7.37% | HT29 colon -82.8% | SNB-75 CNS -72.5% | SNB-19 CNS -87.2% | U251 CNS -89.8% | PC-3 prostate -69.7% | SK-MEL-5 melanoma -89.8% | UACC-62 melanoma -58% | LOX IMVI melanoma -80.8% | SK-MEL-28 melanoma -79.6%

CC(=O)Oc1cc(OC(C)=O)c2ccccc2c1OC(C)=O
inactive: HCT-15 colon 81.3% | HT29 colon 92.9% | SNB-75 CNS 85.7% | SNB-19 CNS 93.8% | U251 CNS 94% | PC-3 prostate 62.6% | SK-MEL-5 melanoma 60.9% | UACC-62 melanoma 89.9% | LOX IMVI melanoma 48.3% | SK-MEL-28 melanoma 99.5%

CCN(CC)c1ccc(/C=C2\SC(=O)C(Nc3nnc(-c4cccnc4SCc4ccccc4)o3)C2=O)cc1 (stereo not given)
active: HT29 colon 3.09% | U251 CNS 3.89%
inactive: HCT-15 colon 15.2% | SNB-75 CNS 44.1% | SNB-19 CNS 63.5% | PC-3 prostate 16.9% | SK-MEL-5 melanoma 27.4% | UACC-62 melanoma 30.2% | LOX IMVI melanoma 42.3% | SK-MEL-28 melanoma 50.8%

C=CCn1c(SCC(=O)Nc2ccc(C(=O)/C=C/c3cc(OC)c(OC)c(OC)c3)cc2)nnc1-c1cc(-c2ccc(Cl)cc2)nc2ccccc12
inactive: HCT-15 colon 59.5% | HT29 colon 74.7% | SNB-75 CNS 68.8% | SNB-19 CNS 84.1% | U251 CNS 86.3% | PC-3 prostate 71.7% | SK-MEL-5 melanoma 91% | UACC-62 melanoma 84.2% | LOX IMVI melanoma 75.5% | SK-MEL-28 melanoma 100%

CCCCCCCCCCOC(c1ccccc1)c1ccccc1
inactive: HCT-15 colon 81.1% | HT29 colon 66.7% | SNB-75 CNS 95.1% | SNB-19 CNS 96% | U251 CNS 94.2% | PC-3 prostate 83.5% | SK-MEL-5 melanoma 104% | UACC-62 melanoma 81.5% | LOX IMVI melanoma 79.6% | SK-MEL-28 melanoma 96.2%

Cc1cc(CCNC=O)c(C)c2c1sc1ccccc12
inactive: HCT-15 colon 90.2% | HT29 colon 97.1% | SNB-75 CNS 81.9% | SNB-19 CNS 85.1% | U251 CNS 92% | PC-3 prostate 84.7% | SK-MEL-5 melanoma 78.8% | UACC-62 melanoma 79.1% | LOX IMVI melanoma 98.4% | SK-MEL-28 melanoma 89.9%

N#Cc1c(-c2ccc(Cl)cc2)csc1NC(=O)Nc1ccc(Cl)c(C(F)(F)F)c1
inactive: SNB-75 CNS 36.5% | SNB-19 CNS 31.6% | UACC-62 melanoma 16.2% | LOX IMVI melanoma 11.7% | SK-MEL-28 melanoma 28.4%
active: HCT-15 colon 4.52% | HT29 colon 1.62% | U251 CNS 2.57% | PC-3 prostate 1.89% | SK-MEL-5 melanoma -24.2%

Cc1cc(Br)nnc1Br
inactive: HCT-15 colon 102% | HT29 colon 113% | SNB-75 CNS 75.4% | SNB-19 CNS 110% | U251 CNS 112% | PC-3 prostate 110% | SK-MEL-5 melanoma 94.7% | UACC-62 melanoma 111% | LOX IMVI melanoma 108% | SK-MEL-28 melanoma 114%

COc1cc(-c2csc(NC(=O)Nc3cc(C(F)(F)F)cc(C(F)(F)F)c3)n2)cc(OC)c1OC
active: HT29 colon 7.94% | U251 CNS 9.2% | PC-3 prostate 4.29% | SK-MEL-5 melanoma -4.49% | LOX IMVI melanoma 6.63%
inactive: HCT-15 colon 11.8% | SNB-75 CNS 34.1% | SNB-19 CNS 25.3% | UACC-62 melanoma 18.7% | SK-MEL-28 melanoma 17.6%

COc1cc2cc(Oc3ccc(NC(=O)Nc4ccc(C(F)(F)F)cc4)cc3)c(C)nc2cc1OC
inactive: HCT-15 colon 75.4% | HT29 colon 44.6% | SNB-75 CNS 41% | SNB-19 CNS 93.4% | U251 CNS 15% | PC-3 prostate 48.3% | SK-MEL-5 melanoma 47.4% | UACC-62 melanoma 69.2% | LOX IMVI melanoma 56.4% | SK-MEL-28 melanoma 58.4%

CC[C@@H]1NC(=O)[C@H]([C@H](O)[C@H](C)C/C=C/c2ccc(CN3C(=O)CCCC3=O)cc2)N(C)C(=O)[C@H](C(C)C)N(C)C(=O)[C@H](CC(C)C)N(C)C(=O)[C@H](CC(C)C)N(C)C(=O)[C@@H](C)NC(=O)[C@H](C)NC(=O)[C@H](CC(C)C)N(C)C(=O)[C@H](C(C)C)NC(=O)[C@H](CC(C)C)N(C)C(=O)CN(C)C1=O
inactive: HCT-15 colon 19.5% | SNB-75 CNS 56.7% | SNB-19 CNS 60.7% | U251 CNS 60.2% | PC-3 prostate 37.3% | SK-MEL-5 melanoma 23.2% | UACC-62 melanoma 59.4% | SK-MEL-28 melanoma 46.3%
active: HT29 colon -24.8% | LOX IMVI melanoma 1.01%

N#Cc1ccc(C(=O)CSc2nccc(Nc3ccc(C(=O)O)cc3)n2)cc1
inactive: HCT-15 colon 106% | HT29 colon 104% | SNB-75 CNS 106% | SNB-19 CNS 99% | U251 CNS 106% | PC-3 prostate 99.5% | SK-MEL-5 melanoma 99.1% | UACC-62 melanoma 103% | LOX IMVI melanoma 101% | SK-MEL-28 melanoma 110%

CC[C@@H](C(=O)[C@@H](C)[C@@H](O)[C@H](C)[C@@H]1O[C@@H]([C@@H](CC)C(=O)N(CC)CC)CC[C@@H]1C)C1O[C@]2(C=CC(=O)[C@]3(CC[C@@](C)([C@H]4CC[C@](O)(CC)[C@H](C)O4)O3)O2)[C@H](C)C[C@@H]1C (stereo not given in full)
inactive: HCT-15 colon 11% | HT29 colon 13.1% | SNB-75 CNS 30.2% | SNB-19 CNS 23.4% | UACC-62 melanoma 13% | LOX IMVI melanoma 34.3% | SK-MEL-28 melanoma 19.5%
active: U251 CNS 6.72% | PC-3 prostate 7.83% | SK-MEL-5 melanoma -42.9%

CN(C)CCCN1c2ccccc2CCc2ccc(Cl)cc21
active: SK-MEL-5 melanoma -29.7% | UACC-62 melanoma 7.82%
inactive: HCT-15 colon 51.4% | HT29 colon 18.8% | SNB-75 CNS 39.2% | SNB-19 CNS 96.1% | U251 CNS 55.4% | PC-3 prostate 40.8% | LOX IMVI melanoma 56.9% | SK-MEL-28 melanoma 36.9%

CCOC(=O)c1cc(C(=O)c2cc(OC)cc(OC)c2)n2nc(C)ccc12
inactive: HCT-15 colon 32.2% | SNB-75 CNS 18% | SNB-19 CNS 39.4% | U251 CNS 23.1% | PC-3 prostate 25% | SK-MEL-5 melanoma 30.6% | UACC-62 melanoma 46.7% | LOX IMVI melanoma 48.7% | SK-MEL-28 melanoma 78.7%
active: HT29 colon 3.72%

O=C(Nc1cc(Cl)cc2c1-c1ccc(Cl)cc1C2O)C(Cl)Cl (stereo not given)
inactive: HCT-15 colon 82.5% | HT29 colon 84.9% | SNB-75 CNS 65.9% | SNB-19 CNS 70% | U251 CNS 78.4% | PC-3 prostate 67.7% | SK-MEL-5 melanoma 41.5% | UACC-62 melanoma 60.3% | LOX IMVI melanoma 76.2% | SK-MEL-28 melanoma 84.6%

CCCCN1C(=O)CC(SC2CC(=O)N(CCCC)C2=O)C1=O (stereo not given)
inactive: HCT-15 colon 120% | HT29 colon 76.1% | SNB-75 CNS 87.4% | SNB-19 CNS 99.5% | U251 CNS 107% | PC-3 prostate 99.4% | SK-MEL-5 melanoma 104% | UACC-62 melanoma 96.6% | LOX IMVI melanoma 95% | SK-MEL-28 melanoma 121%

COc1ccccc1/C=N\N/C(N)=N\N=C\c1ccccc1OC
inactive: SNB-75 CNS 21.5% | SNB-19 CNS 35.3% | PC-3 prostate 29.3% | UACC-62 melanoma 19.7% | SK-MEL-28 melanoma 56.9%
active: HCT-15 colon 1.27% | HT29 colon -1.01% | U251 CNS 5.71% | SK-MEL-5 melanoma -30% | LOX IMVI melanoma 5.74%

CCN(CC)CCOc1ccc2c(c1O)C(=O)c1ccccc1C2=O
inactive: HCT-15 colon 74.4% | HT29 colon 68.1% | SNB-75 CNS 79.1% | SNB-19 CNS 82.6% | U251 CNS 77.3% | PC-3 prostate 85.3% | SK-MEL-5 melanoma 81.2% | UACC-62 melanoma 90.5% | LOX IMVI melanoma 76.6% | SK-MEL-28 melanoma 102%

NC(CSC(c1ccccc1)(c1ccccc1)c1cccc2ccccc12)C(=O)O (stereo not given)
inactive: HCT-15 colon 102% | HT29 colon 113% | SNB-75 CNS 87.6% | SNB-19 CNS 84.9% | U251 CNS 93% | PC-3 prostate 84.3% | SK-MEL-5 melanoma 82.6% | UACC-62 melanoma 90.4% | LOX IMVI melanoma 96.9% | SK-MEL-28 melanoma 93.7%

CCC(C)[C@H](NC(C)=O)C(=O)N[C@@H](CCCNC(=N)N)C(=O)N[C@@H](CCCCN)C(=O)N[C@@H](CC1CCC(O)CC1)C(=O)NC(C(=O)N[C@@H](CCSC)C(=O)N[C@@H](CCCNC(=N)N)C(=O)N[C@@]1(C)CCC/C=C\CCC[C@@](C)(C(=O)NC(C(=O)N[C@@H](CCC(=O)O)C(=O)N[C@@H](CC(C)C)C(=O)N[C@H](C(=O)N[C@@H](CCC(=O)O)C(N)=O)C(C)C)[C@@H](C)O)NC(=O)[C@H](CCC(N)=O)NC(=O)[C@H](CC(C)C)NC(=O)[C@H](CC(C)C)NC1=O)[C@@H](C)O (stereo not given in full)
inactive: HCT-15 colon 100% | HT29 colon 90.6% | SNB-75 CNS 107% | SNB-19 CNS 110% | U251 CNS 98.9% | PC-3 prostate 99.1% | SK-MEL-5 melanoma 102% | UACC-62 melanoma 99.6% | LOX IMVI melanoma 109% | SK-MEL-28 melanoma 94.6%

CC(=O)Nc1ccc(S(=O)(=O)N/N=C(\C)c2ccc(C)cc2C)cc1
inactive: HCT-15 colon 100% | HT29 colon 105% | SNB-75 CNS 77.4% | SNB-19 CNS 101% | U251 CNS 104% | PC-3 prostate 99.9% | SK-MEL-5 melanoma 113% | UACC-62 melanoma 107% | LOX IMVI melanoma 106% | SK-MEL-28 melanoma 108%

Cc1n[nH]c(C)c1N=Nc1cccc2c1C(=O)c1ccccc1C2=O
inactive: HCT-15 colon 78.4% | HT29 colon 96.8% | SNB-75 CNS 95.1% | SNB-19 CNS 93.1% | U251 CNS 92.4% | PC-3 prostate 90.5% | SK-MEL-5 melanoma 93.1% | UACC-62 melanoma 89.5% | LOX IMVI melanoma 69.8% | SK-MEL-28 melanoma 113%

CC(C)(C)OC(=O)CN1CCc2c(sc3ncnc(N/N=C/c4ccccc4Br)c23)C1
inactive: HCT-15 colon 37% | HT29 colon 81.6% | SNB-75 CNS 52.6% | SNB-19 CNS 81.2% | U251 CNS 77.9% | PC-3 prostate 47.9% | SK-MEL-5 melanoma 55.1% | UACC-62 melanoma 39.5% | LOX IMVI melanoma 53.7% | SK-MEL-28 melanoma 90.9%

COc1ccc(-c2csc(NC(=O)c3ccc(Cc4n[nH]c(=O)c5cccnc45)cc3)n2)cc1
inactive: HCT-15 colon 85.8% | HT29 colon 104% | SNB-75 CNS 82.6% | SNB-19 CNS 89.8% | U251 CNS 99.1% | PC-3 prostate 77.9% | SK-MEL-5 melanoma 85.7% | UACC-62 melanoma 74.5% | LOX IMVI melanoma 90.3% | SK-MEL-28 melanoma 95.2%
